The record followed here is the supplement of paper PMC13094657.

± gives the standard deviation of the averaged measurements.

The assay concerns MDA-MB-231. In words: kynurenine production, fold change vs DMSO IFNg/TNF control; higher = more kynurenine produced (less inhibition). As to conditions: pre-treatment time: 18 h then 24 h IFNg/TNF. The method, boiled down: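 MDA-MB-231 cells were seeded in 96-well plates at 7 × 10^4/well and, 24 h later, pre-treated for 18 h with each natural product in 0.1% DMSO. They were then stimulated for 24 h at 37°C with IFNγ (1 U/ml) and TNF (6.25 ng/ml). Supernatants were treated with trichloroacetic acid and p-dimethylaminobenzaldehyde and read at 492 nm against 0–100 μM standards. Kynurenine production is expressed as fold change over cytokine-stimulated vehicle wells on the same plate and, in the first screening round, averaged across duplicate plates.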
`C=C1C(=O)O[C@H]2C1CC[C@@](C)(O)C13C=CC(C)(C21)C1(C3)C(=O)O[C@@H]2C3C(C)=CCC3[C@](C)(O)[C@H](OC(C)=O)CC21` (stereo not given in full) [Handelin] (compound dose: 10 uM): the kynurenine production was 0.709 ± 0.3.
`C[C@@]12C[C@@]3(O)O[C@@H](O1)[C@]1(COC(=O)c4ccccc4)[C@H]3C[C@@]12O[C@@H]1O[C@H](CO)[C@@H](O)[C@H](O)[C@H]1O` [Paeoniflorin] (compound dose: 10 uM): the kynurenine production came to 1.34 ± 0.27.
With `CC1(C)O[C@H]2CC(=O)OC[C@]23[C@H]2CC[C@@]4(C)[C@H](c5ccoc5)OC(=O)[C@H]5O[C@]54[C@]2(C)C(=O)C[C@@H]13` [Limonin] (compound dose: 10 uM), the kynurenine production worked out at 0.86 ± 0.3.
With `C[C@@]12C[C@@]3(O)O[C@@H](O1)[C@]1(COC(=O)c4ccccc4)[C@@H]3C[C@]12O[C@@H]1O[C@H](COC(=O)c2ccccc2)[C@@H](O)[C@H](O)[C@H]1O` [Benzoylpaeoniflorin] (compound dose: 10 uM) the figure was 0.893 ± 0.11.
As for `C=C1CC[C@@H]2[C@](C)(CO)[C@H](O)CC[C@@]2(C)[C@@H]1C/C=C1/C(=O)OC[C@H]1O` [Andrographolide] (compound dose: 10 uM), the figure is 0.534 ± 0.15.
